What all share (experiment): DAPPL (digital affinity profiling via proximity ligation, sequencing); 10 mM Tris-HCl pH 7.5, 50 mM NaCl, 1 mM DTT, 4% glycerol, room temperature, 30 min; GST-TFs on glutathione beads, 16-mer random dsDNA library, 0.1% formaldehyde crosslink after washing; high values mean tight binding
The target in one test is T1, FEV (Homo sapiens, UniProt Q99581 1-238).
T1 sequence: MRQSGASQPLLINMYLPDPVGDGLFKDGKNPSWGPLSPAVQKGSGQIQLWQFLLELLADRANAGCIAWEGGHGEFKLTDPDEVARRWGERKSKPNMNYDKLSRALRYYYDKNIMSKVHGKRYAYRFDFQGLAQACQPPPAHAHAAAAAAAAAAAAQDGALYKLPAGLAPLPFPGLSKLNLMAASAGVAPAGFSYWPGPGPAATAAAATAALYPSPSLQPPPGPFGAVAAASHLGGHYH
Conditions: protein: recombinant; tags: N-terminal GST; dsDNA, one strand shown. An outline of the steps: (§1)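 Beads coated with glutathione captured GST-fused human transcription factors that had been expressed in yeast, and the factors were then given DNA barcodes and pooled with a tag-only sample. The pools were incubated with 200 nmole of a random double-stranded 16-mer DNA library in Tris/NaCl/DTT/glycerol buffer for 30 min at room temperature, washed, crosslinked with 0.1% formaldehyde and proximity-ligated with BsaI/T4 ligase at 37 °C for 1 h. PCR amplification and Illumina NextSeq500 sequencing came last. Binding signal is each hexamer's read frequency for a factor divided by its frequency for the tag-only sample.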

The target in the next test is ETV5 (Homo sapiens, UniProt P41161 1-510). As to conditions: protein: recombinant; tags: N-terminal GST; dsDNA, one strand shown. An outline of the steps:
as §1

The next test addresses HSF1 (Homo sapiens, UniProt Q00613 1-529). Conditions: protein: recombinant; tags: N-terminal GST; chain copies: 3; dsDNA, one strand shown. In short, it runs like this:
as §1

A further test has as its target T2, SPIC (Homo sapiens, UniProt Q8N5J4 1-248).
T2 sequence: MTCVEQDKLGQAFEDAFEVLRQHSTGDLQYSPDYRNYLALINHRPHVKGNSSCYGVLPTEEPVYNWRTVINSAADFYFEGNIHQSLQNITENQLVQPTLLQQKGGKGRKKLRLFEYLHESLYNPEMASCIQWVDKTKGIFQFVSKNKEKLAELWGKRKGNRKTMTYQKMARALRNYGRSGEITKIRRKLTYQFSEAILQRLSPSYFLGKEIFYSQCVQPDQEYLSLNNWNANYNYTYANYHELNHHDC
Conditions: protein: recombinant; tags: N-terminal GST; dsDNA, one strand shown. An outline of the steps:
as §1

In another test the target is ELF4 (Homo sapiens, UniProt Q99607 1-663). Conditions: protein: recombinant; tags: N-terminal GST; dsDNA, one strand shown. In short, it runs like this:
as §1

The next test deals with T3, ELK4 (Homo sapiens, UniProt P28324-2 1-405).
T3 sequence: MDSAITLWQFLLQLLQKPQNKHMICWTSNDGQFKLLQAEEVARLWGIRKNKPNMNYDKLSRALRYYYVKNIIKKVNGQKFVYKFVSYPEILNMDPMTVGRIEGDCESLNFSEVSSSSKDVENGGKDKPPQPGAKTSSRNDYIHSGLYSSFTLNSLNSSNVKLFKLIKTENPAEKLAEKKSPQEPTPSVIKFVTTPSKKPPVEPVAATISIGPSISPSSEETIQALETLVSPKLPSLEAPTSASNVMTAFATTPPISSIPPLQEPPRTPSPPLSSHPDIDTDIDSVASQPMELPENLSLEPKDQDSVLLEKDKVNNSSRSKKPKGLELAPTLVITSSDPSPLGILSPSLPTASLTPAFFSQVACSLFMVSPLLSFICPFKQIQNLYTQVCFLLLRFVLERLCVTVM
Conditions: protein: recombinant; tags: N-terminal GST; dsDNA, one strand shown. An outline of the steps: as §1

The target in the next test is T4, ETV2 (Homo sapiens, UniProt O00321 1-342).
T4 sequence: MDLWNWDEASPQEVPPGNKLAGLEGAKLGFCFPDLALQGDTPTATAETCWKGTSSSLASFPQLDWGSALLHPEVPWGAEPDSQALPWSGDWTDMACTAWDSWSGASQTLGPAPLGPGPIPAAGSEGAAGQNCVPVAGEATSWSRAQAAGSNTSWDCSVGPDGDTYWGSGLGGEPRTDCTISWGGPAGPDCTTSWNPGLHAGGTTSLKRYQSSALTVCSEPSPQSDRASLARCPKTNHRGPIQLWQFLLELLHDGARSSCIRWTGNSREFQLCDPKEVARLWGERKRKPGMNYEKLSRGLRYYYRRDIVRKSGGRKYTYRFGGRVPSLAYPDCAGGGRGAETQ
Conditions: protein: recombinant; tags: N-terminal GST; dsDNA, one strand shown. In short, it runs like this:
as §1

The target of another test is T5, ELF3 (Homo sapiens, UniProt P78545 1-371).
T5 sequence: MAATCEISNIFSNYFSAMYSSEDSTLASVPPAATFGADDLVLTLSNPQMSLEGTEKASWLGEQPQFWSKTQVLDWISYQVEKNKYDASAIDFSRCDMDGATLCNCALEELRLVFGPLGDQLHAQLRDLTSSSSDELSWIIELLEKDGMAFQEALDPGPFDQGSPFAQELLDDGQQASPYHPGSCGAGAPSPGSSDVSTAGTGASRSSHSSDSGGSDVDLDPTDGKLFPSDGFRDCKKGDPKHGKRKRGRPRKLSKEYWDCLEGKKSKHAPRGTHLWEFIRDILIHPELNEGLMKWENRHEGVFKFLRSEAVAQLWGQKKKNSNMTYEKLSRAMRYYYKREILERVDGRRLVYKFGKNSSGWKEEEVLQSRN
As to conditions: protein: recombinant; tags: N-terminal GST; dsDNA, one strand shown. An outline of the steps:
as §1

A further test concerns the target CRX (Homo sapiens, UniProt O43186 1-299). Conditions: protein: recombinant; tags: N-terminal GST; dsDNA, one strand shown. In short, it runs like this:
as §1

A further test concerns the target ETV1 (Homo sapiens, UniProt P50549 1-477). As to conditions: protein: recombinant; tags: N-terminal GST; dsDNA, one strand shown. In short, it runs like this:
as §1

The next test addresses T6, ERF (Homo sapiens, UniProt P50548 1-548).
T6 sequence: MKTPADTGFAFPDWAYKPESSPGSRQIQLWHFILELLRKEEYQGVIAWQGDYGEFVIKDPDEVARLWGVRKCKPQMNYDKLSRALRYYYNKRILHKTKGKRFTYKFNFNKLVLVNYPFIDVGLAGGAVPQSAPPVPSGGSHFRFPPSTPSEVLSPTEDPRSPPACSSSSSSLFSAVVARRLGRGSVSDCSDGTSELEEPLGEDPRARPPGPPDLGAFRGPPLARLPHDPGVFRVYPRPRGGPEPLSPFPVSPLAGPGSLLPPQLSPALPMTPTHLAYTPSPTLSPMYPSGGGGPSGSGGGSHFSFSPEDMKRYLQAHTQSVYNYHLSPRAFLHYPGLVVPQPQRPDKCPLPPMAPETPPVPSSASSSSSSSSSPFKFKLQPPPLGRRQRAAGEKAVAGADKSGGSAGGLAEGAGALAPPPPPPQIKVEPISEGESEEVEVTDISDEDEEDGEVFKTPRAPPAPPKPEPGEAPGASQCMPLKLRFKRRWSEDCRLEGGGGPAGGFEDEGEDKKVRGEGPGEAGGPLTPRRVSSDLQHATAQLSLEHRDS
As to conditions: protein: recombinant; tags: N-terminal GST; dsDNA, one strand shown. An outline of the steps:
as §1

The next test deals with T7, ETV3L (Homo sapiens, UniProt Q6ZN32 1-361).
T7 sequence: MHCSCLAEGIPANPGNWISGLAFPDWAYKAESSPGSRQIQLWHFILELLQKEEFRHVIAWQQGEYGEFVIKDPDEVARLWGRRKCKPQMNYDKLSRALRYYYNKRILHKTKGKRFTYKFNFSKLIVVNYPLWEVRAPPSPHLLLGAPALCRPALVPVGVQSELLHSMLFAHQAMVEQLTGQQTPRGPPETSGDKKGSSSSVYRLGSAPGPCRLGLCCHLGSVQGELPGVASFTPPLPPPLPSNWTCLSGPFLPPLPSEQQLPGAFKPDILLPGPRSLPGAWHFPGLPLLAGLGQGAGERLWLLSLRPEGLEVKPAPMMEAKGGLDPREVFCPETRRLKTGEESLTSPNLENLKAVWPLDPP
As to conditions: protein: recombinant; tags: N-terminal GST; dsDNA, one strand shown. In short, it runs like this: as §1

For the next test, the target named is T8, ETS2 (Homo sapiens, UniProt P15036 1-469).
T8 sequence: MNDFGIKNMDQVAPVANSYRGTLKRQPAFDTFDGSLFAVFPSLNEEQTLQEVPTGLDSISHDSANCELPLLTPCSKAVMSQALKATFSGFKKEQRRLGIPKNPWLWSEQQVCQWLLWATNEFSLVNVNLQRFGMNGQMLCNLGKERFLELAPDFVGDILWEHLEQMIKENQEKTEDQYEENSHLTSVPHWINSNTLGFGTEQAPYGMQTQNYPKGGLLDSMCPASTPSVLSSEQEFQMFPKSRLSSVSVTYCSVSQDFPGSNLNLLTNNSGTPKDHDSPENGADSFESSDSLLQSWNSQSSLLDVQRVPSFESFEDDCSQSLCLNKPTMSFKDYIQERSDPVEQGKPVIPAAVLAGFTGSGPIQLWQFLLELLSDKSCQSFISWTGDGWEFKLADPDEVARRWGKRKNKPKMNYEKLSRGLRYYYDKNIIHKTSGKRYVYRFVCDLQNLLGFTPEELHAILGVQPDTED
Conditions: protein: recombinant; tags: N-terminal GST; dsDNA, one strand shown. In short, it runs like this:
as §1

A further test concerns the target T9, SPDEF (Homo sapiens, UniProt O95238 1-335).
T9 sequence: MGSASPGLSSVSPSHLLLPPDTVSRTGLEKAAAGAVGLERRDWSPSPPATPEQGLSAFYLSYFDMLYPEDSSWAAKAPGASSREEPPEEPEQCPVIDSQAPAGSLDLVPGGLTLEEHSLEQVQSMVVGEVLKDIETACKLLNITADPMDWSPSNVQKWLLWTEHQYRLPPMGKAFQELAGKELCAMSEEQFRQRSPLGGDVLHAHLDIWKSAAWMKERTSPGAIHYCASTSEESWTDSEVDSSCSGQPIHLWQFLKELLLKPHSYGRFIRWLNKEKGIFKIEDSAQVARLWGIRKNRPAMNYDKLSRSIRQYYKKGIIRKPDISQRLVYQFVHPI
Conditions: protein: recombinant; tags: N-terminal GST; dsDNA, one strand shown. In short, it runs like this: as §1

A further test deals with T10, ETV7 (Homo sapiens, UniProt Q9Y603 1-341).
T10 sequence: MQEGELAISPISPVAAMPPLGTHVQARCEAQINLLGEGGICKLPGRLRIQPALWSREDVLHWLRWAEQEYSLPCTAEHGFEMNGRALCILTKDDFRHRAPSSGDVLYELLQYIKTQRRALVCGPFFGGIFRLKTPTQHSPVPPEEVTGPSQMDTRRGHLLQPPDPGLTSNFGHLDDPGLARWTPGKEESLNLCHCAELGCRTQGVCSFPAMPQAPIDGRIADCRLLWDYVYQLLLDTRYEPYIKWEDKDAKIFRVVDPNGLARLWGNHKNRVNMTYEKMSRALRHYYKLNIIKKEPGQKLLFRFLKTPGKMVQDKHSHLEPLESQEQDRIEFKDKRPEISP
As to conditions: protein: recombinant; tags: N-terminal GST; dsDNA, one strand shown. In short, it runs like this:
as §1

The next test concerns the target T11, ELF5 (Homo sapiens, UniProt Q9UKW6-2 1-255).
T11 sequence: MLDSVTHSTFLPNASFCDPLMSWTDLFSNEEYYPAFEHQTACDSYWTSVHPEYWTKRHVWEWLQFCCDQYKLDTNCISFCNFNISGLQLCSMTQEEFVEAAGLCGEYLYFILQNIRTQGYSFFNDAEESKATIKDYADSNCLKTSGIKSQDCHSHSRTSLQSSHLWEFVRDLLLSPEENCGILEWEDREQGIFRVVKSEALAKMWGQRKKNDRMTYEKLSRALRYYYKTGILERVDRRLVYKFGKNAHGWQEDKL
Conditions: protein: recombinant; tags: N-terminal GST; dsDNA, one strand shown. In short, it runs like this:
as §1

Another test addresses T12, ETV3 (Homo sapiens, UniProt P41162-2 1-143).
T12 sequence: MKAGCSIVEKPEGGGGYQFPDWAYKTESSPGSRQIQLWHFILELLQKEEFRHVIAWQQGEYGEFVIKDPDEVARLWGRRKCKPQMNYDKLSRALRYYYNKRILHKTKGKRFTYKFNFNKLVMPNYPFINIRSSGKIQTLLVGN
As to conditions: protein: recombinant; tags: N-terminal GST; dsDNA, one strand shown. An outline of the steps: as §1

A further test concerns the target ETV6 (Homo sapiens, UniProt P41212 1-452). Conditions: protein: recombinant; tags: N-terminal GST; dsDNA, one strand shown. In short, it runs like this:
as §1

Chain of ETV1 (P50549 whole entry): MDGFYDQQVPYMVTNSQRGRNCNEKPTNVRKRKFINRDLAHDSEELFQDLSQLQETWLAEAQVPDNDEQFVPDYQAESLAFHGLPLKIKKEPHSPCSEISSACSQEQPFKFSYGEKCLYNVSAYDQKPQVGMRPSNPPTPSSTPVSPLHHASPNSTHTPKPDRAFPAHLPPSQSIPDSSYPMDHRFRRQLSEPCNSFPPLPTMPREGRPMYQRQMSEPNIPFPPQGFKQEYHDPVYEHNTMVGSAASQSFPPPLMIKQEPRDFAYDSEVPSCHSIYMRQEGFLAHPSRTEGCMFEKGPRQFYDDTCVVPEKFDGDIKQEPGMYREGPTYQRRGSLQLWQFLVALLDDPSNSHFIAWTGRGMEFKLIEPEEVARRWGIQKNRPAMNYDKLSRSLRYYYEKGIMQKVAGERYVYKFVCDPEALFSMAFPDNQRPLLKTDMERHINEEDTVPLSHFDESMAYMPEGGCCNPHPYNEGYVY
Chain of HSF1 (Q00613 whole entry): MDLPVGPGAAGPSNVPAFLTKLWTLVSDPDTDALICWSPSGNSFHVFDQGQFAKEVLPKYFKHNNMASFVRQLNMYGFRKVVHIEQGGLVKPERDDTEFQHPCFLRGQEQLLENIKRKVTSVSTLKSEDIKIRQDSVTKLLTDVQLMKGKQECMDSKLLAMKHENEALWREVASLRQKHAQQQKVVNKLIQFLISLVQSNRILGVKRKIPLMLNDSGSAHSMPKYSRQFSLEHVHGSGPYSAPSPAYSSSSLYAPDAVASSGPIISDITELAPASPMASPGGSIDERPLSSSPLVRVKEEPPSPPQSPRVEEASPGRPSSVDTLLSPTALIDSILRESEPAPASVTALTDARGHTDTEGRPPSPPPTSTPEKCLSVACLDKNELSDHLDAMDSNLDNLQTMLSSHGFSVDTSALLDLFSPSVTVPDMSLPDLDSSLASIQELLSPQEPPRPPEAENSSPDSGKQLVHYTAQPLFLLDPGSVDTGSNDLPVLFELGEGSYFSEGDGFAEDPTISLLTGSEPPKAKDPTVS
Chain of ELF4 (Q99607 whole entry): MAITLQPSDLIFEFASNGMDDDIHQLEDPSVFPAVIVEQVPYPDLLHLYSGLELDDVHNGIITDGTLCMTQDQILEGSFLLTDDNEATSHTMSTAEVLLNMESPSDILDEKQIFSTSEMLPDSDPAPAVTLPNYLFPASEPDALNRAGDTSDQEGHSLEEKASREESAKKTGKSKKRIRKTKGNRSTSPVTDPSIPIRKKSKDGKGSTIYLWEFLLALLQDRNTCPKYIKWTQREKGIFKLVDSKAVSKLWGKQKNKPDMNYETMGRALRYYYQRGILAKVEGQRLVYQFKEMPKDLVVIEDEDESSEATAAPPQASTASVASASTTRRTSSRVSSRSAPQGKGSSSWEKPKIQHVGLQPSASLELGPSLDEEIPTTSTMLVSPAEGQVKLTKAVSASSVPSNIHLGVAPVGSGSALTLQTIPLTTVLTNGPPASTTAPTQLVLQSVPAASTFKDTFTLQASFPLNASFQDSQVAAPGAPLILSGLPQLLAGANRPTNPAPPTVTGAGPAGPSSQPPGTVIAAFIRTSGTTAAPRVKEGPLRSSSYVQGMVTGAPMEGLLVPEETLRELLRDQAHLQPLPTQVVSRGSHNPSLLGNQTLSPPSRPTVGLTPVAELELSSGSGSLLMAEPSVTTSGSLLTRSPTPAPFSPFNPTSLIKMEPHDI
Chain of CRX (O43186 whole entry): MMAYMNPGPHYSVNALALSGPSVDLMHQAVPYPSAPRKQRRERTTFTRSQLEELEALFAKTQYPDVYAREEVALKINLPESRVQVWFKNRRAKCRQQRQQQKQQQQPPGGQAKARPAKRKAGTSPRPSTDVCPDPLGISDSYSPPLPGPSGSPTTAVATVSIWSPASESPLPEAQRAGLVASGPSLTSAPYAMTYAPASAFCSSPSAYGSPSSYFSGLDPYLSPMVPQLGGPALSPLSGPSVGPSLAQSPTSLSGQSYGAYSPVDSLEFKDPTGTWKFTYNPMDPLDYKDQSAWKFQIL
Chain of ETV5 (P41161 whole entry): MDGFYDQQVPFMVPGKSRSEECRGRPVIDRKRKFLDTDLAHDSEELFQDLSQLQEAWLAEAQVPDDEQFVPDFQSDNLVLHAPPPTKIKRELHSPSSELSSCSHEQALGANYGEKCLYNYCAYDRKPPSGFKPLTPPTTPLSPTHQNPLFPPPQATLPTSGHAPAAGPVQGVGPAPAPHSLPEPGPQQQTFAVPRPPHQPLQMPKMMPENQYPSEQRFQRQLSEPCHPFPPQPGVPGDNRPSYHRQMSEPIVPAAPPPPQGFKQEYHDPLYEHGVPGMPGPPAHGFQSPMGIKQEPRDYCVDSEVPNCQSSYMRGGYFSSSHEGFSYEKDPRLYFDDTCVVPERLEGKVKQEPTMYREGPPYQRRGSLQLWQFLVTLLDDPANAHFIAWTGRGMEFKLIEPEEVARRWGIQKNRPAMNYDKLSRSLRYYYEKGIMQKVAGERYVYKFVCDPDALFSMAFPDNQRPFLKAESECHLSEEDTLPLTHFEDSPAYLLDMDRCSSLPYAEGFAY
Chain of ETV6 (P41212 whole entry): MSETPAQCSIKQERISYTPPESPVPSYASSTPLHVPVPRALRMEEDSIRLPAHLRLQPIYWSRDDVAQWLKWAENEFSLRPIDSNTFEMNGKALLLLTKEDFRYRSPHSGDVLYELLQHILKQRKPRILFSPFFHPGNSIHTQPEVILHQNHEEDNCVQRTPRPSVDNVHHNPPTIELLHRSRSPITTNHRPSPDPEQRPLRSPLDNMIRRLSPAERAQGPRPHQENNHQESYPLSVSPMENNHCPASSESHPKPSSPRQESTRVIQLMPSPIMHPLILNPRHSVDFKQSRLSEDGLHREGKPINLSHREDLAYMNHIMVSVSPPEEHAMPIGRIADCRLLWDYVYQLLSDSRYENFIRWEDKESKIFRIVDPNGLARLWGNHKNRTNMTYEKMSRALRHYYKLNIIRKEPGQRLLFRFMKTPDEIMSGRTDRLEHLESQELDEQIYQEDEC

Regarding AATCAC, the binding signal was 1.09 fold enrichment (6-mer frequency, TF over GST control) in the test with FEV; 1.14 fold enrichment (6-mer frequency, TF over GST control) with ETV5; 1.08 fold enrichment (6-mer frequency, TF over GST control) with HSF1; 1.08 fold enrichment (6-mer frequency, TF over GST control) with SPIC; 1.09 fold enrichment (6-mer frequency, TF over GST control) with ELF4; 1.11 fold enrichment (6-mer frequency, TF over GST control) with ELK4. The binding signal is 1.18 fold enrichment (6-mer frequency, TF over GST control) with ETV2; 1.12 fold enrichment (6-mer frequency, TF over GST control) with ELF3; 1.3 fold enrichment (6-mer frequency, TF over GST control) in the test with CRX; 1.08 fold enrichment (6-mer frequency, TF over GST control) in the test with ETV1; 1.05 fold enrichment (6-mer frequency, TF over GST control) in the test with ERF; 1.12 fold enrichment (6-mer frequency, TF over GST control) in the test with ETV3L. Further, the binding signal is 1.06 fold enrichment (6-mer frequency, TF over GST control) with ETS2; 1.05 fold enrichment (6-mer frequency, TF over GST control) with SPDEF; 1.02 fold enrichment (6-mer frequency, TF over GST control) with ETV7; 1.09 fold enrichment (6-mer frequency, TF over GST control) in the test with ELF5; 1.07 fold enrichment (6-mer frequency, TF over GST control) with ETV3; 1.09 fold enrichment (6-mer frequency, TF over GST control) with ETV6.

Source of the values: article PMC7862700, “An all-to-all approach to the identification of sequence-specific readers for epigenetic DNA modifications on cytosine”.
